Targets with a hit are over-represented here; the source holds about 7,900 in all. About 0.6% of all pairs of compound and target were hits. Values without a mark were called inactive.
These targets were tested with c1cn2cc(-c3ccc4cn[nH]c4c3)nc(Nc3ccc(N4CCOCC4)cc3)c2n1 [entospletinib] (assay: log2 fold change, soluble protein after heating vs DMSO (PISA); higher = thermal stabilisation; K562 cells, 10 uM, 30 min; active = over 0.2 and 3.5 SD of the protein, either way, in both replicates (recomputed)).
How it was run: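 Thermal stability values are relative to control samples and come from duplicates. They are expressed as log2 fold changes. For measurement, K562 cells (2×10^6 cells/mL) received 10 μM compound for 30 min, and aliquots were heated for 3 min over 48°C-58°C, pooled, and extracted at 4°C in PBS with 0.5% NP-40. Soluble protein, the supernatant after 21,000xg for 90 min, was quantified by TMTpro 16plex LC-MS/MS with equalised channel sums.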

Chain of UniProt Q9UKL6 (Q9UKL6 whole entry, looked up): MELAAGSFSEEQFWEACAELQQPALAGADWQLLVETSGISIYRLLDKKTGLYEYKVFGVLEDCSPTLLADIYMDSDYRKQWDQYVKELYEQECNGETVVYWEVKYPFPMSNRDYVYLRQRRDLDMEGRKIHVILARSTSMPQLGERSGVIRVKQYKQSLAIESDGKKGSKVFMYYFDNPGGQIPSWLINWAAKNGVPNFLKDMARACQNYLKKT
Chain of UniProt P31321 (P31321 whole entry, looked up): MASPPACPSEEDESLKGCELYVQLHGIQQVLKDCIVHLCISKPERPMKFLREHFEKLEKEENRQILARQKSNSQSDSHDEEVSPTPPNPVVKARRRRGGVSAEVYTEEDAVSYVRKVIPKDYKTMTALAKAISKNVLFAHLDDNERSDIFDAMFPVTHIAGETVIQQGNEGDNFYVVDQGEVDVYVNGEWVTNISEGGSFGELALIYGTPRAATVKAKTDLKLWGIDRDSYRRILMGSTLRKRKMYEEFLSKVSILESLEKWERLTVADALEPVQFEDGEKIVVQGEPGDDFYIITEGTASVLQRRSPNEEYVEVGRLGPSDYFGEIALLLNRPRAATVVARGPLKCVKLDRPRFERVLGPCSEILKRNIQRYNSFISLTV
Chain of UniProt P0CG38 (P0CG38 whole entry, looked up): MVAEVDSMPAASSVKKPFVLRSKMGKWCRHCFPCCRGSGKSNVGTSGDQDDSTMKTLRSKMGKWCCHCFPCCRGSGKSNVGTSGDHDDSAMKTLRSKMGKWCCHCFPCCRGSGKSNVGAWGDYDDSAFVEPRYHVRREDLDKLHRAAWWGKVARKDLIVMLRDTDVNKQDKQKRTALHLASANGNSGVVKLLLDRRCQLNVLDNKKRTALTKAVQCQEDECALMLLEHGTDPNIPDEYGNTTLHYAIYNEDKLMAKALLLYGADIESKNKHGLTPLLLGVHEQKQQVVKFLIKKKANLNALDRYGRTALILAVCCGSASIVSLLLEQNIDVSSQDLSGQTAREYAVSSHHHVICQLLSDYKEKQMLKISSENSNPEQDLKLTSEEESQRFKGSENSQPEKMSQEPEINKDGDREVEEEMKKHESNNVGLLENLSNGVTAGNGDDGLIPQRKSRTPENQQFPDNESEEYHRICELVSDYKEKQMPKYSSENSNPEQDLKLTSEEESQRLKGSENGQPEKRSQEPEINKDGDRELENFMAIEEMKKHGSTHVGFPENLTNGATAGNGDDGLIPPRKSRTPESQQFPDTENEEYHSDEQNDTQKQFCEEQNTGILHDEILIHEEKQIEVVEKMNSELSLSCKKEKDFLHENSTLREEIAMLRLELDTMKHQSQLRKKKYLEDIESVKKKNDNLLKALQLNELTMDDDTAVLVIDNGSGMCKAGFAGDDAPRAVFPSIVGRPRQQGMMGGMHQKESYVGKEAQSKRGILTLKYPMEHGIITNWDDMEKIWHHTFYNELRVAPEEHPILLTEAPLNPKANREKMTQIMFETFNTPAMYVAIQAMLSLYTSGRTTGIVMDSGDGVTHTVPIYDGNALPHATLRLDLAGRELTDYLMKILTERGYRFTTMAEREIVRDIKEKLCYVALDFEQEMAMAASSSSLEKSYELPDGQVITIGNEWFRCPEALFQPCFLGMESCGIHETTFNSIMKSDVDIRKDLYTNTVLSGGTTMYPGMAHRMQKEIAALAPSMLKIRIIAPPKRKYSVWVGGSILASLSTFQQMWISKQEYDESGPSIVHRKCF
Chain of UniProt Q5H8A4 (Q5H8A4 whole entry, looked up): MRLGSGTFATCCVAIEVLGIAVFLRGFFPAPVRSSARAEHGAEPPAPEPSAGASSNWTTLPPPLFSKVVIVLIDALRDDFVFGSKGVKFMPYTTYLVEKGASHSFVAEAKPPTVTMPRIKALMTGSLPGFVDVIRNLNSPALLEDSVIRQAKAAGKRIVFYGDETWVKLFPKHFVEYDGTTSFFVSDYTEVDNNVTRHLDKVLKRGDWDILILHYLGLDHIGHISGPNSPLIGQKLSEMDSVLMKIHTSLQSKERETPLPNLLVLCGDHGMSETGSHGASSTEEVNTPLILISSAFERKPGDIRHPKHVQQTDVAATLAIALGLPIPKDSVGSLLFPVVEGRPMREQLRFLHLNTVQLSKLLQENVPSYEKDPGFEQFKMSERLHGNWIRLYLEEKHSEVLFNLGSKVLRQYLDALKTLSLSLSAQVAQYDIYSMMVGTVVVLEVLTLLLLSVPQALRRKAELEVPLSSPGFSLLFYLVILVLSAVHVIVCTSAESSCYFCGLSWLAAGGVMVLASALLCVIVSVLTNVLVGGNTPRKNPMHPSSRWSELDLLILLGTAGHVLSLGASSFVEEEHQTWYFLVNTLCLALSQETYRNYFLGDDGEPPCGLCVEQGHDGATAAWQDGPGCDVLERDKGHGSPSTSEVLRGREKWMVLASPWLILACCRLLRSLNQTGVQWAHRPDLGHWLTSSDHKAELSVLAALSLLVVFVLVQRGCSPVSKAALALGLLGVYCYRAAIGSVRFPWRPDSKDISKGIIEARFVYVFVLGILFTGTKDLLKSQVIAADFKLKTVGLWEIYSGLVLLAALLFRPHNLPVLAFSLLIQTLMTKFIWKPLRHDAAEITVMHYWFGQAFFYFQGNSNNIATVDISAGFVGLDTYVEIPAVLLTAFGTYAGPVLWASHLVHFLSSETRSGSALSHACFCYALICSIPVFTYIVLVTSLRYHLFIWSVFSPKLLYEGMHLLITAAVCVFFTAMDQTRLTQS
Chain of UniProt Q9Y244 (Q9Y244 whole entry, looked up): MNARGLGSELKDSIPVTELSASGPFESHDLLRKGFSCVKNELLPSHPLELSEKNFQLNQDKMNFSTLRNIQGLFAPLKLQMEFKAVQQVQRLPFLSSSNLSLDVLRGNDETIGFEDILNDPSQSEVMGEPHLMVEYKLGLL
Chain of UniProt Q15111 (Q15111 whole entry, looked up): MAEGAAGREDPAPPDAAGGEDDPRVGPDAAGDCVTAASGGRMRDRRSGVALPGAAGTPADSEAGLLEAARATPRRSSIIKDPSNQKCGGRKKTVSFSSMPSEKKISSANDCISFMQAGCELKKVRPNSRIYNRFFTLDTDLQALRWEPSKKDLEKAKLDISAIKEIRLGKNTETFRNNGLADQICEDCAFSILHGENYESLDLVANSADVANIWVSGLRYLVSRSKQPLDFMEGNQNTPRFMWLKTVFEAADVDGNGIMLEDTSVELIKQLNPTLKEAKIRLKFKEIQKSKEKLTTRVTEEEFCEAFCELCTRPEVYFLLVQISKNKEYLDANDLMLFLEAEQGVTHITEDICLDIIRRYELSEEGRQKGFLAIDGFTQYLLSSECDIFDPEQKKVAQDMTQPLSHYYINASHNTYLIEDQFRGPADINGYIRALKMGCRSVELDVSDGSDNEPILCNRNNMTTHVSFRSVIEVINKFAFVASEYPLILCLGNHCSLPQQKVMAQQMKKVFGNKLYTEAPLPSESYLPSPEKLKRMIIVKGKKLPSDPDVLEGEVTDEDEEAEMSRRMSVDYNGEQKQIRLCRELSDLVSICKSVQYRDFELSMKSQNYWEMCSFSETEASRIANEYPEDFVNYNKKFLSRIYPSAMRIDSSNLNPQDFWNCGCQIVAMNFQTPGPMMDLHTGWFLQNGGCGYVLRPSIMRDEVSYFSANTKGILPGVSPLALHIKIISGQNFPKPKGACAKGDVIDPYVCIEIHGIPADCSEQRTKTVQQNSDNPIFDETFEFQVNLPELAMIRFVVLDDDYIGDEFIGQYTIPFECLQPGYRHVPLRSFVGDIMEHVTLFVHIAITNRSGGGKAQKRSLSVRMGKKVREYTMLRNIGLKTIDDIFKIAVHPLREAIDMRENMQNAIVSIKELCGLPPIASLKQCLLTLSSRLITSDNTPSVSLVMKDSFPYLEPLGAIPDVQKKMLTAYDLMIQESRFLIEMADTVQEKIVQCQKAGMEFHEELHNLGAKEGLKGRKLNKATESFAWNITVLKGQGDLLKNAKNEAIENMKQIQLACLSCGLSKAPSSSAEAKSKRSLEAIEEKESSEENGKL
Chain of UniProt Q13131 (Q13131 whole entry, looked up): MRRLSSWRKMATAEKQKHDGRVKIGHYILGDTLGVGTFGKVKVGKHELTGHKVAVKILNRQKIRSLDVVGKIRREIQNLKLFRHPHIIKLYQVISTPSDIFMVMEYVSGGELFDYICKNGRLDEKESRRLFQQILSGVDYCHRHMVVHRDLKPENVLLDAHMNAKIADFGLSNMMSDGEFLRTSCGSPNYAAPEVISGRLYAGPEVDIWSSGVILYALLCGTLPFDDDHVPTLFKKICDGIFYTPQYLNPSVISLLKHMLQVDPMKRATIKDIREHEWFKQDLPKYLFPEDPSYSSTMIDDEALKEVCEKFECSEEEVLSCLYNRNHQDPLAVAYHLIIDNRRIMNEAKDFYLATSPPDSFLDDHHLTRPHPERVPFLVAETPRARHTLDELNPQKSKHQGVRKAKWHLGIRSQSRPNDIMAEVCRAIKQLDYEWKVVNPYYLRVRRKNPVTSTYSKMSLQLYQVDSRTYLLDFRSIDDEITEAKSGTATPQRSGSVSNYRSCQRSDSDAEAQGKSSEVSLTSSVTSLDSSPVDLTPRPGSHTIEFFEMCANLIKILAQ
Chain of UniProt P14618 (P14618 whole entry, looked up): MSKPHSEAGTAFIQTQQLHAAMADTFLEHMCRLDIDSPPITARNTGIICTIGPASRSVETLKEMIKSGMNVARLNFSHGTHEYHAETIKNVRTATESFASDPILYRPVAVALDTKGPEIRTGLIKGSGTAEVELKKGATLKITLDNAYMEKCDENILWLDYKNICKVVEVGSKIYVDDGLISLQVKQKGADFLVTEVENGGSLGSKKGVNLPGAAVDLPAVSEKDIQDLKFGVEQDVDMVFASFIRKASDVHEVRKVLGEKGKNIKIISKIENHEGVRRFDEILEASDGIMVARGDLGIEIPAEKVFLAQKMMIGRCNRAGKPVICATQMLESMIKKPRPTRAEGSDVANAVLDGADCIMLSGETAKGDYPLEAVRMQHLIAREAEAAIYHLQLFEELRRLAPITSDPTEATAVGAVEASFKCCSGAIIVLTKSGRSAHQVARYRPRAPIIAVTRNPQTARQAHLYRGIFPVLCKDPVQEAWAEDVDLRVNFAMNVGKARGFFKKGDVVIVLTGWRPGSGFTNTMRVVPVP

Target | log2 fold change
PHKA2 (UniProt P46019) | -0.043
PRCP (UniProt P42785) | -0.062
PRKCD (UniProt Q05655) | 0.018
PJA2 (UniProt O43164) | -0.009
PDIK1L (UniProt Q8N165) | 0.06
PYGL (UniProt P06737) | -0.088
PARG (UniProt Q86W56) | -0.015
PLCL1 (UniProt Q15111) | -0.099
PKM (UniProt P14618) | -0.04
PTPMT1 (UniProt Q8WUK0) | -0.018
POTEI (UniProt P0CG38) | -0.074
PIGG (UniProt Q5H8A4) | -0.034
PDE4DIP (UniProt E9PS60) | -0.01
PDCD2L (UniProt Q9BRP1) | -0.012
PCTP (UniProt Q9UKL6) | -0.072
PIP4K2A (UniProt P48426) | -0.049
PPP2R5C isoform 4 (UniProt Q13362) | -0.023
POMP (UniProt Q9Y244) | -0.015
PEF1 (UniProt Q9UBV8) | 0.023
PCF11 (UniProt O94913) | -0.745 (active)
PRKAR1B (UniProt P31321) | 0.231
PRKAA1 isoform 2 (UniProt Q13131) | -0.015
PPOX (UniProt P50336) | 0.028

— the supplement of paper PMC10849652
